In the supplement of paper PMC10849652:
About 8,800 targets were measured; listed, in parts, are those with a hit and a random draw of the rest. About 0.5% of all pairs of compound and target were hits. A number with no mark means an inactive call.

compound: Cc1cc(Nc2cc(N3CCN(C)CC3)nc(Sc3ccc(NC(=O)C4CC4)cc3)n2)n[nH]1 [tozasertib]; test: log2 fold change, soluble protein after heating vs DMSO (PISA); higher = thermal stabilisation; K562 lysate, 10 uM; active = over 0.2 and 3.5 SD of the protein, either way, in both replicates (recomputed)
Procedure, shortened: (§1)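 Soluble protein was defined as the supernatant remaining after 21,000xg for 90 min, following pooling of heated aliquots and adjustment to 0.5% NP-40 at 4°C. Before that, crude K562 extract at 1 mg/mL protein in PBS pH 7.4 with 1 mM MgCl2 was treated with 10 μM compound for 30 min and heated for 3 min across 48°C-58°C. Quantification used TMTpro 16plex LC-MS/MS with channel sums equalised, and values are log-two fold changes in thermal stability relative to solvent controls from duplicates.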

UniProt O75446, sequence (O75446 whole entry, looked up): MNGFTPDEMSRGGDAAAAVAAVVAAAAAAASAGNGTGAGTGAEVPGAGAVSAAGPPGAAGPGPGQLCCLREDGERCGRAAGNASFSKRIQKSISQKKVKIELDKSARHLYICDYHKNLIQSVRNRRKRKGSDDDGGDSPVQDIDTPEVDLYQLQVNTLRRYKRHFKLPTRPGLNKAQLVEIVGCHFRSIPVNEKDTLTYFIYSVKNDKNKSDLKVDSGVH
UniProt Q9Y3T6, sequence (Q9Y3T6 whole entry, looked up, one chain of several): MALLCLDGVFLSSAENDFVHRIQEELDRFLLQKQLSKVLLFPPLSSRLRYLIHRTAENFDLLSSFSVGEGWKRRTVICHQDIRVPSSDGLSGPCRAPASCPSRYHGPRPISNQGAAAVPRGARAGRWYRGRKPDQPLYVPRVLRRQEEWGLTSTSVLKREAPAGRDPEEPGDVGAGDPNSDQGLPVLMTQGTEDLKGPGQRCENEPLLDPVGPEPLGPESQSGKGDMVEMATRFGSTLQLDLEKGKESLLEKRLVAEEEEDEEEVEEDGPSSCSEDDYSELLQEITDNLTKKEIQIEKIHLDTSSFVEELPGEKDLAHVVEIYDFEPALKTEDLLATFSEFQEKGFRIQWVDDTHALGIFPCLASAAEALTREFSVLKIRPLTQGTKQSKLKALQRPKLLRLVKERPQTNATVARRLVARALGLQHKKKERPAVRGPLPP
UniProt Q9H974, sequence (Q9H974 whole entry, looked up): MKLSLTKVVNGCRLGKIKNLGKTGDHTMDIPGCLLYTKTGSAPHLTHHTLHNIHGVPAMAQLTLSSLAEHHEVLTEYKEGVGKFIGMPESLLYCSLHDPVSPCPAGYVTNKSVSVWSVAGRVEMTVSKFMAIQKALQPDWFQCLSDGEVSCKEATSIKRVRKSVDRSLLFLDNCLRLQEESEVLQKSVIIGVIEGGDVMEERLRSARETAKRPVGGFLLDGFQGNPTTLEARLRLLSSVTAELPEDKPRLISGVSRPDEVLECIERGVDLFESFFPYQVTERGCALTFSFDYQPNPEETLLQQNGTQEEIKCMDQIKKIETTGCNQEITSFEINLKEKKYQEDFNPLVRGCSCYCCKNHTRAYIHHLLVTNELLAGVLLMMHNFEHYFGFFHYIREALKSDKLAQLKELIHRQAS
UniProt Q9H1K0, sequence (Q9H1K0 whole entry, looked up): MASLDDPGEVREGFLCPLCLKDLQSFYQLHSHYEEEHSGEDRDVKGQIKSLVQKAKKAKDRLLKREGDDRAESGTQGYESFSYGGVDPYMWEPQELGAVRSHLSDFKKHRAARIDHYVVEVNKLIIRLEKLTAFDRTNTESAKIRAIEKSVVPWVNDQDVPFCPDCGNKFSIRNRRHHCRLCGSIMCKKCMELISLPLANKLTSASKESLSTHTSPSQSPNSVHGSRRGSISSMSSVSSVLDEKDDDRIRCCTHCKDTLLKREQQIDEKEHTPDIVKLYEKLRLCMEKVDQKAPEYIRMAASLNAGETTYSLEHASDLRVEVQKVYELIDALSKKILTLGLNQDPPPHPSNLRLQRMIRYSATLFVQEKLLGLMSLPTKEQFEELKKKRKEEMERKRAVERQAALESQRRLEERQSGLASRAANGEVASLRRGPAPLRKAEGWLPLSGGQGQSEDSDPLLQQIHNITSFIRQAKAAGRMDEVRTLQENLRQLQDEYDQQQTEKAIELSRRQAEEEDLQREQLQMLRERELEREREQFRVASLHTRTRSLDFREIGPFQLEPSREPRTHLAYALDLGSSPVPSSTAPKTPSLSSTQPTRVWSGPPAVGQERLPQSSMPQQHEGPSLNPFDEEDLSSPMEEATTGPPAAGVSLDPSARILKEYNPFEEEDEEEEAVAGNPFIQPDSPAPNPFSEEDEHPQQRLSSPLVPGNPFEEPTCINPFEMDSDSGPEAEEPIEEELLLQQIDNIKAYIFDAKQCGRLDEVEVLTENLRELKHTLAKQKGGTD
UniProt Q16576, sequence (Q16576 whole entry, looked up): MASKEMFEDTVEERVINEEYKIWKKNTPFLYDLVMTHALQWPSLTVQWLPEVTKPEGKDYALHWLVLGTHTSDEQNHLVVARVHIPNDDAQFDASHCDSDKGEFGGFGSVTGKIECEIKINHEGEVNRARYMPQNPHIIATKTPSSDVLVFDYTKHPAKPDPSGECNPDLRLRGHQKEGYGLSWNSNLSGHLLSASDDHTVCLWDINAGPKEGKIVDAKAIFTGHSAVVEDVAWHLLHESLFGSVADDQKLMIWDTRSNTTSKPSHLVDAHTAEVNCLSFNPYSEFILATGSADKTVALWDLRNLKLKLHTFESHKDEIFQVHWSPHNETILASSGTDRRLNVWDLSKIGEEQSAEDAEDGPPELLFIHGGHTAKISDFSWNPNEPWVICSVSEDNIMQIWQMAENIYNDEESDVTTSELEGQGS
UniProt Q9BXT8, sequence (Q9BXT8 whole entry, looked up): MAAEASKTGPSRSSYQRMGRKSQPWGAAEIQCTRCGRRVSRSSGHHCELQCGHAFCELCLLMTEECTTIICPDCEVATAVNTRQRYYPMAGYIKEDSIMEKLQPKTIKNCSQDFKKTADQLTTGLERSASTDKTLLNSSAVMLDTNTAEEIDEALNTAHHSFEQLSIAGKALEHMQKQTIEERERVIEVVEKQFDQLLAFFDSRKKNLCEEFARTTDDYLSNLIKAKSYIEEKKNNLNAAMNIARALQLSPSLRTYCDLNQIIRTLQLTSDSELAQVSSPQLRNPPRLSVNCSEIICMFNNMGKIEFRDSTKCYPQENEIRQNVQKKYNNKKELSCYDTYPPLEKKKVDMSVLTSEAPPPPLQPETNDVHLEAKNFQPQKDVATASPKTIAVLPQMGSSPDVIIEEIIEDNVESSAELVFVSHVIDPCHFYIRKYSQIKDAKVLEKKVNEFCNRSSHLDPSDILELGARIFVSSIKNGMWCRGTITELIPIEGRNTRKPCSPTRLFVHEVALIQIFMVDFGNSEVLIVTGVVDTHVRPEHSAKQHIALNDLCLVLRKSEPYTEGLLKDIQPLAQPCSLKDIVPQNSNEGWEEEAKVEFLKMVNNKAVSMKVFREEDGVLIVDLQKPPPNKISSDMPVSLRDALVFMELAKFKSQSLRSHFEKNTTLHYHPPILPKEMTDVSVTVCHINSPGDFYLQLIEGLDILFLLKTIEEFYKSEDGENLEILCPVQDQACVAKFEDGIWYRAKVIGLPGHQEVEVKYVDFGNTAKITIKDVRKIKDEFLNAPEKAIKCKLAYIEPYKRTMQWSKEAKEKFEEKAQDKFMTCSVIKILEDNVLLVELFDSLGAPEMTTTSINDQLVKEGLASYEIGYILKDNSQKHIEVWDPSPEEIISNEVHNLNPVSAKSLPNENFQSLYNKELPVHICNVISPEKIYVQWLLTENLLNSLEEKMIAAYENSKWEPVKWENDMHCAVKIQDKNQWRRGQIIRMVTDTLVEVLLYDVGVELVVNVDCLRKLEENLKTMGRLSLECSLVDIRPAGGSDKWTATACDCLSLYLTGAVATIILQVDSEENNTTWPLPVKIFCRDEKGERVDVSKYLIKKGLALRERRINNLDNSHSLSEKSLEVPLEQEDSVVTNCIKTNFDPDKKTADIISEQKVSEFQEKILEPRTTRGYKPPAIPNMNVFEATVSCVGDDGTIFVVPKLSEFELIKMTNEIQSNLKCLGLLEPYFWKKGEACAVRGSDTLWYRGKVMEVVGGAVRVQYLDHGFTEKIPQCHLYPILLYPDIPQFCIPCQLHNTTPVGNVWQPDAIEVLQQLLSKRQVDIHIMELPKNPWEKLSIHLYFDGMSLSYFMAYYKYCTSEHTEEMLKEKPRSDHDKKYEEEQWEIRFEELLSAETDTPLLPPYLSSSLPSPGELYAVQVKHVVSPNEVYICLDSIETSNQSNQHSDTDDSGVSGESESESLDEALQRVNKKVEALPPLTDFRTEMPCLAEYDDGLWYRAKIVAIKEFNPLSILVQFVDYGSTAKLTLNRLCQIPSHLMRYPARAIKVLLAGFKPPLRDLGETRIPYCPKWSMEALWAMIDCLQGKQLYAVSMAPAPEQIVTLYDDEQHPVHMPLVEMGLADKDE
UniProt O94762, sequence (O94762 whole entry, looked up): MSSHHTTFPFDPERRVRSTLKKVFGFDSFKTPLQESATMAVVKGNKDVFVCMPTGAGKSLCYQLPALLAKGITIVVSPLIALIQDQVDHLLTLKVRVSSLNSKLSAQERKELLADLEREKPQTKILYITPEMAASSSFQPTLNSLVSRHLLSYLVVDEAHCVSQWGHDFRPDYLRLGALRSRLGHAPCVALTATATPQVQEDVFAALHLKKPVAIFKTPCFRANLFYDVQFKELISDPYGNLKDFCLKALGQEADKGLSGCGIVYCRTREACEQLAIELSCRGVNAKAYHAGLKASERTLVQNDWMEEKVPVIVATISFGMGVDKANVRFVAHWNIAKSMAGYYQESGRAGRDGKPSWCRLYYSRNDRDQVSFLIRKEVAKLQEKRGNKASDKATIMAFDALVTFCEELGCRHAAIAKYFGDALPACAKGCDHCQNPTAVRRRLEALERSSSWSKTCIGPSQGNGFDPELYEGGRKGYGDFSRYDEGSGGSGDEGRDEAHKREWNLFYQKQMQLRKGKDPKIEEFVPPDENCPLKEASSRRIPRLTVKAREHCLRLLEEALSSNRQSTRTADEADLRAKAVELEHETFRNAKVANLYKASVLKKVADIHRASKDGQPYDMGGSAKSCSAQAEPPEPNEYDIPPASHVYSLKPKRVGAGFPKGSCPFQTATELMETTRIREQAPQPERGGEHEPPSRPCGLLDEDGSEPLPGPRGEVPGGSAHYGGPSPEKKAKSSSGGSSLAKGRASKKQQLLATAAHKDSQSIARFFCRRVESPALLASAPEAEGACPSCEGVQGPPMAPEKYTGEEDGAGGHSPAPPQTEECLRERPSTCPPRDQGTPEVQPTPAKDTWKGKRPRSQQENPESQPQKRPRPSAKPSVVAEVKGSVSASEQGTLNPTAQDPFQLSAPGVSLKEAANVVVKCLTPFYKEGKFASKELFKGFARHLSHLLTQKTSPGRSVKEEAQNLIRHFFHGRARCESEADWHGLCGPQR
UniProt P31949, sequence (P31949 whole entry, looked up): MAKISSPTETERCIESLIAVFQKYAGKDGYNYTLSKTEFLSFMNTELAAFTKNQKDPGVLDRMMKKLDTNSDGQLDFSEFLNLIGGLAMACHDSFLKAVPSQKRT

RDH10 (UniProt Q8IZV5) and RPTOR (UniProt Q8N122) are within 0.2 log units of each other in log2 fold change: -0.032 for the first, 0.019 for the second.

SASS6 (UniProt Q6UVJ0) and RBBP7 isoform 2 (UniProt Q16576) are within 0.2 log units of each other in log2 fold change: 0.004 for the first, 0.017 for the second.

RAB21 (UniProt Q9UL25) and RBSN (UniProt Q9H1K0) are within 0.2 log units of each other in log2 fold change: -0.013 for the first, 0.13 for the second.

RECQL5 (UniProt O94762) and SAP30 (UniProt O75446) are within 0.2 log units of each other in log2 fold change: 0.031 for the first, -0.056 for the second.

R3HCC1 (UniProt Q9Y3T6) and RPL31 (UniProt P62899) are within 0.2 log units of each other in log2 fold change: 0.006 for the first, -0.006 for the second.

S100A11 (UniProt P31949) and RFC2 (UniProt P35250) are within 0.2 log units of each other in log2 fold change: -0.043 for the first, 0.005 for the second.

RPL27 (UniProt P61353) and RXRB isoform 3 (UniProt P28702) are within 0.2 log units of each other in log2 fold change: 0.01 for the first, 0.006 for the second.

RIC1 (UniProt Q4ADV7) and RAPGEF2, A0A2R8YGD3 are within 0.2 log units of each other in log2 fold change: 0.01 for the first, 0.014 for the second.

REEP5 (UniProt Q00765) and QTRT2 isoform 4 (UniProt Q9H974) are within 0.2 log units of each other in log2 fold change: -0.052 for the first, 0.003 for the second.

RAP1GAP isoform 4 (UniProt P47736) and REXO4 (UniProt Q9GZR2) are within 0.2 log units of each other in log2 fold change: -0.009 for the first, -0.017 for the second.

RIOK2 (UniProt Q9BVS4) and RNF17 (UniProt Q9BXT8) are within 0.2 log units of each other in log2 fold change: -0.011 for the first, 0.119 for the second.

SCCPDH (UniProt Q8NBX0) and RPS26P11 (UniProt Q5JNZ5) are within 0.2 log units of each other in log2 fold change: -0.052 for the first, -0.055 for the second.

RBM23 isoform 2 (UniProt Q86U06) and RBMX (UniProt P38159) are within 0.2 log units of each other in log2 fold change: 0.053 for the first, 0.013 for the second.

RNASEH2B (UniProt Q5TBB1) and RNF168 (UniProt Q8IYW5) are within 0.2 log units of each other in log2 fold change: 0.055 for the first, -0.088 for the second.

RALA (UniProt P11233) and RPS4X (UniProt P62701) are within 0.2 log units of each other in log2 fold change: -0.009 for the first, -0.018 for the second.

RETREG2 (UniProt Q8NC44) and SEC13 isoform 3 (UniProt P55735) are within 0.2 log units of each other in log2 fold change: 0.025 for the first, 0.01 for the second.

compound: Cc1ccc(-n2nc(C(C)(C)C)cc2NC(=O)Nc2ccc(OCCN3CCOCC3)c3ccccc23)cc1 [doramapimod]; test: as above
Procedure, shortened: as §1

RDH10 (UniProt Q8IZV5) and RPTOR (UniProt Q8N122) are within 0.2 log units of each other in log2 fold change: -0.012 for the first, 0.025 for the second.

SASS6 (UniProt Q6UVJ0) and RBBP7 isoform 2 (UniProt Q16576) are within 0.2 log units of each other in log2 fold change: -0.01 for the first, 0.035 for the second.

RAB21 (UniProt Q9UL25) and RBSN (UniProt Q9H1K0) are within 0.2 log units of each other in log2 fold change: -0.055 for the first, -0.026 for the second.

RECQL5 (UniProt O94762) and SAP30 (UniProt O75446) are within 0.2 log units of each other in log2 fold change: -0.008 for the first, 0.013 for the second.

R3HCC1 (UniProt Q9Y3T6) and RPL31 (UniProt P62899) are within 0.2 log units of each other in log2 fold change: 0.044 for the first, -0.041 for the second.

S100A11 (UniProt P31949) and RFC2 (UniProt P35250) are within 0.2 log units of each other in log2 fold change: 0.003 for the first, 0.042 for the second.

RPL27 (UniProt P61353) and RXRB isoform 3 (UniProt P28702) are within 0.2 log units of each other in log2 fold change: -0.034 for the first, -0.091 for the second.

RIC1 (UniProt Q4ADV7) and RAPGEF2, A0A2R8YGD3 are within 0.2 log units of each other in log2 fold change: 0.026 for the first, -0.039 for the second.

REEP5 (UniProt Q00765) and QTRT2 isoform 4 (UniProt Q9H974) are within 0.2 log units of each other in log2 fold change: -0.03 for the first, -0.029 for the second.

RAP1GAP isoform 4 (UniProt P47736) and REXO4 (UniProt Q9GZR2) are within 0.2 log units of each other in log2 fold change: -0.001 for the first, -0.056 for the second.

RIOK2 (UniProt Q9BVS4) and RNF17 (UniProt Q9BXT8) are within 0.2 log units of each other in log2 fold change: -0.028 for the first, 0.006 for the second.

SCCPDH (UniProt Q8NBX0) and RPS26P11 (UniProt Q5JNZ5) are within 0.2 log units of each other in log2 fold change: -0.102 for the first, 0.021 for the second.

RBMX (UniProt P38159) and RNASEH2B (UniProt Q5TBB1) are within 0.2 log units of each other in log2 fold change: 0.008 for the first, 0.041 for the second.

RNF168 (UniProt Q8IYW5) and RALA (UniProt P11233) are within 0.2 log units of each other in log2 fold change: -0.008 for the first, 0.014 for the second.

RPS4X (UniProt P62701) and RETREG2 (UniProt Q8NC44) are within 0.2 log units of each other in log2 fold change: -0.01 for the first, -0.005 for the second.

SEC13 isoform 3 (UniProt P55735) and RNF149 (UniProt Q8NC42) are within 0.2 log units of each other in log2 fold change: -0.031 for the first, -0.099 for the second.

In the case of RBM23 isoform 2 (UniProt Q86U06), the log2 fold change was 0.489 (active).

compound: Cc1ccc(NC(=O)c2ccc(CN3CC[C@H](N(C)C)C3)c(C(F)(F)F)c2)cc1Nc1nccc(-c2cncnc2)n1 [bafetinib]; test: as above
Procedure, shortened: as §1

RDH10 (UniProt Q8IZV5) and RPTOR (UniProt Q8N122) are within 0.2 log units of each other in log2 fold change: 0.001 for the first, -0.057 for the second.

SASS6 (UniProt Q6UVJ0) and RBBP7 isoform 2 (UniProt Q16576) are within 0.2 log units of each other in log2 fold change: -0.032 for the first, 0.018 for the second.

RAB21 (UniProt Q9UL25) and RBSN (UniProt Q9H1K0) are within 0.2 log units of each other in log2 fold change: -0.059 for the first, 0.026 for the second.

RECQL5 (UniProt O94762) and SAP30 (UniProt O75446) are within 0.2 log units of each other in log2 fold change: -0.062 for the first, -0.073 for the second.

R3HCC1 (UniProt Q9Y3T6) and RPL31 (UniProt P62899) are within 0.2 log units of each other in log2 fold change: 0.002 for the first, -0.023 for the second.

S100A11 (UniProt P31949) and RFC2 (UniProt P35250) are within 0.2 log units of each other in log2 fold change: -0.039 for the first, -0.074 for the second.

RPL27 (UniProt P61353) and RXRB isoform 3 (UniProt P28702) are within 0.2 log units of each other in log2 fold change: -0.033 for the first, -0.11 for the second.

RAPGEF2, A0A2R8YGD3 and REEP5 (UniProt Q00765) are within 0.2 log units of each other in log2 fold change: -0.171 for the first, -0.027 for the second.

QTRT2 isoform 4 (UniProt Q9H974) and RAP1GAP isoform 4 (UniProt P47736) are within 0.2 log units of each other in log2 fold change: -0.089 for the first, -0.069 for the second.

REXO4 (UniProt Q9GZR2) and RIOK2 (UniProt Q9BVS4) are within 0.2 log units of each other in log2 fold change: -0.06 for the first, 0.093 for the second.

Going from RNF17 (UniProt Q9BXT8) to SCCPDH (UniProt Q8NBX0), the log2 fold change rises from -0.285 to -0.015.

RPS26P11 (UniProt Q5JNZ5) and RBM23 isoform 2 (UniProt Q86U06) are within 0.2 log units of each other in log2 fold change: -0.072 for the first, -0.114 for the second.

RBMX (UniProt P38159) and RNASEH2B (UniProt Q5TBB1) are within 0.2 log units of each other in log2 fold change: 0.068 for the first, 0.027 for the second.

Going from RNF168 (UniProt Q8IYW5) to RALA (UniProt P11233), the log2 fold change rises from -0.212 to 0.029.

RPS4X (UniProt P62701) and RETREG2 (UniProt Q8NC44) are within 0.2 log units of each other in log2 fold change: -0.008 for the first, -0.141 for the second.

SEC13 isoform 3 (UniProt P55735) and RNF149 (UniProt Q8NC42) are within 0.2 log units of each other in log2 fold change: -0.016 for the first, -0.105 for the second.

RIC1 (UniProt Q4ADV7) was tested, and the log2 fold change was 0.3 (active).
